Experimental data from PubChem BioAssay AID1159580 (chemical genetic matrix, 2015).
The whole screen tested about 5,500 compounds, of which about 2,000 (36%) were called active. Another 18% or so got no clear call; they are omitted. Rule as the data show it: active = normalized growth mostly below about 0.91 (no sharp cut-off); inconclusive = no clear call, values can overlap the other calls; inactive = mostly above about 0.92. The list shows a part of the results.

Test: chemical genetic growth profiling, strain panel (AID 1159580);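 also: tested at 20 µM; growth read once vehicle control cultures reached saturation at 30 °C; 1 = growth at the plate median or of vehicle wells; lower values mean less growth of the strain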
Settings: growth OD

Measured: normalized growth

C=CCc1ccc2c(c1)OCO2
inactive: S. cerevisiae deletion strains, locus YJR043C, strain POL32, active compounds read low 1.02 | S. cerevisiae deletion strains, locus YJR066W, strain TOR1, active compounds read low 0.928 | S. cerevisiae deletion strains, locus YJR075W, strain HOC1, active compounds read low 1.03 | S. cerevisiae deletion strains, locus YKL009W, strain mrt4, active compounds read low 0.979 | S. cerevisiae deletion strains, locus YKL068W, active compounds read low 0.987 | S. cerevisiae deletion strains, locus YKL085W, strain MDH1 (second series), active compounds read low 1.01 | S. cerevisiae deletion strains, locus YKL085W, strain MDH1, active compounds read low 1.01 | S. cerevisiae deletion strains, locus YKL160W, strain elf1, active compounds read low 0.994 | S. cerevisiae deletion strains, locus YKL190W, strain CNB1, active compounds read low 1.01 | S. cerevisiae deletion strains, locus YKR001C, strain vps1, active compounds read low 0.965 | S. cerevisiae deletion strains, locus YKR026C, strain gcn3, active compounds read low 1.03 | S. cerevisiae deletion strains, locus YKR091W, strain srl3, active compounds read low 1.02 | S. cerevisiae deletion strains, locus YLL001W, strain dnm1, active compounds read low 1.05 | S. cerevisiae deletion strains, locus YLL026W, active compounds read low 1.01 | S. cerevisiae deletion strains, locus YLL041C, strain sdh2, active compounds read low 1.02 | S. cerevisiae deletion strains, locus YLR027C, strain aat2, active compounds read low 1 | S. cerevisiae deletion strains, locus YLR039C, strain RIC1, active compounds read low 0.891 | S. cerevisiae deletion strains, locus YLR058C, strain SHM2, active compounds read low 1.01 | S. cerevisiae deletion strains, locus YLR102C, strain apc9, active compounds read low 0.993 | S. cerevisiae deletion strains, locus YLR113W, strain HOG1, active compounds read low 1.03 | S. cerevisiae deletion strains, locus YLR221C, strain rsa3, active compounds read low 1.06 | S. cerevisiae deletion strains, locus YLR258W, strain gsy2, active compounds read low 1.02 | S. cerevisiae deletion strains, locus YLR262C, strain YPT6 (second series), active compounds read low 1.03 | S. cerevisiae deletion strains, locus YLR262C, strain YPT6, active compounds read low 0.909 | S. cerevisiae deletion strains, locus YLR268W, strain sec22, active compounds read low 0.987 | S. cerevisiae deletion strains, locus YLR320W, strain mms22, active compounds read low 1.04 | S. cerevisiae deletion strains, locus YLR330W, strain CHS5, active compounds read low 1 | S. cerevisiae deletion strains, locus YLR342W, strain FKS1 (second series), active compounds read low 1.01 | S. cerevisiae deletion strains, locus YLR342W, strain FKS1, active compounds read low 1.02 | S. cerevisiae deletion strains, locus YLR357W, strain rsc2, active compounds read low 1.13 | S. cerevisiae deletion strains, locus YLR370C, strain arc18, active compounds read low 1.04 | S. cerevisiae deletion strains, locus YLR371W, strain rom2, active compounds read low 0.984 | S. cerevisiae deletion strains, locus YLR384C, strain iki3, active compounds read low 1.03 | S. cerevisiae deletion strains, locus YLR418C, strain cdc73, active compounds read low 1.01 | S. cerevisiae deletion strains, locus YML016C, strain PPZ1, active compounds read low 1.01 | S. cerevisiae deletion strains, locus YML032C, strain rad52, active compounds read low 0.996 | S. cerevisiae deletion strains, locus YML120C, strain ndi1, active compounds read low 1.05 | S. cerevisiae deletion strains, locus YML124C, strain tub3, active compounds read low 0.995 | S. cerevisiae deletion strains, locus YMR058W, strain fet3, active compounds read low 1.04 | S. cerevisiae deletion strains, locus YMR078C, strain ctf18, active compounds read low 0.985 | S. cerevisiae deletion strains, locus YMR125W, strain sto1, active compounds read low 1.08 | S. cerevisiae deletion strains, locus YMR129W, active compounds read low 1.03 | S. cerevisiae deletion strains, locus YMR205C, strain PFK2, active compounds read low 1 | S. cerevisiae deletion strains, locus YMR223W, strain ubp8, active compounds read low 1 | S. cerevisiae deletion strains, locus YMR231W, strain pep5, active compounds read low 1.02 | S. cerevisiae deletion strains, locus YMR263W, strain SAP30, active compounds read low 1 | S. cerevisiae deletion strains, locus YMR307W, strain GAS1, active compounds read low 0.995 | S. cerevisiae deletion strains, locus YNL067W, strain RPL9B, active compounds read low 0.998 | S. cerevisiae deletion strains, locus YNL071W, strain lat1, active compounds read low 1.03 | S. cerevisiae deletion strains, locus YNL183C, strain NPR1, active compounds read low 0.97 | S. cerevisiae deletion strains, locus YNL209W, strain ssb2, active compounds read low 1.02 | S. cerevisiae deletion strains, locus YNL233W, strain BNI4, active compounds read low 1 | S. cerevisiae deletion strains, locus YNL248C, strain rpa49, active compounds read low 1.04 | S. cerevisiae deletion strains, locus YNL250W, strain rad50, active compounds read low 1.01 | S. cerevisiae deletion strains, locus YNL271C, strain bni1, active compounds read low 0.978 | S. cerevisiae deletion strains, locus YNL298W, strain CLA4, active compounds read low 0.995 | S. cerevisiae deletion strains, locus YNL307C, strain MCK1, active compounds read low 0.989 | S. cerevisiae deletion strains, locus YNL322C, strain KRE1 (second series), active compounds read low 1.02 | S. cerevisiae deletion strains, locus YNR049C, strain mso1, active compounds read low 1.02 | S. cerevisiae deletion strains, locus YNR052C, strain pop2, active compounds read low 0.997 | S. cerevisiae deletion strains, locus YOL012C, strain htz1 0.985 | S. cerevisiae deletion strains, locus YOL147C, strain pex11, active compounds read low 0.987 | S. cerevisiae deletion strains, locus YOR001W, strain rrp6, active compounds read low 1 | S. cerevisiae deletion strains, locus YOR061W, strain CKA2, active compounds read low 1.01 | S. cerevisiae deletion strains, locus YOR069W, strain VPS5, active compounds read low 1.01 | S. cerevisiae deletion strains, locus YOR070C, strain gyp1, active compounds read low 1.01 | S. cerevisiae deletion strains, locus YOR080W, strain dia2, active compounds read low 1.03 | S. cerevisiae deletion strains, locus YOR083W, strain WHI5, active compounds read low 1 | S. cerevisiae deletion strains, locus YOR106W, strain vam3, active compounds read low 1.04 | S. cerevisiae deletion strains, locus YOR136W, strain idh2, active compounds read low 0.987 | S. cerevisiae deletion strains, locus YOR144C, strain elg1, active compounds read low 0.988 | S. cerevisiae deletion strains, locus YOR184W, strain ser1, active compounds read low 0.99 | S. cerevisiae deletion strains, locus YOR231W, strain MKK1, active compounds read low 0.99 | S. cerevisiae deletion strains, locus YOR265W, strain rbl2, active compounds read low 1.01 | S. cerevisiae deletion strains, locus YOR270C, strain vph1, active compounds read low 1.07 | S. cerevisiae deletion strains, locus YOR290C, strain snf2, active compounds read low 1.07 | S. cerevisiae deletion strains, locus YOR316C, strain cot1, active compounds read low 0.99 | S. cerevisiae deletion strains, locus YPL051W, strain arl3, active compounds read low 1 | S. cerevisiae deletion strains, locus YPL078C, strain atp4, active compounds read low 1.01 | S. cerevisiae deletion strains, locus YPL106C, strain sse1, active compounds read low 1.03 | S. cerevisiae deletion strains, locus YPL240C, strain hsp82, active compounds read low 1.02 | S. cerevisiae deletion strains, locus YPL256C, strain CLN2, active compounds read low 0.966 | S. cerevisiae deletion strains, locus YPR119W, strain clb2, active compounds read low 0.982 | S. cerevisiae deletion strains, locus YPR141C, strain kar3, active compounds read low 0.976 | S. cerevisiae deletion strains, locus YPR163C, strain tif3, active compounds read low 0.989 | S. cerevisiae deletion strains, locus YPR167C, strain met16, active compounds read low 0.991 | S. cerevisiae deletion strains, strain wtn01, active compounds read low 1.01 | S. cerevisiae strains, strain wild type, active compounds read low 1.01
